Reference: PubChem BioAssay (NCATS)
Inconclusive results are not listed. Entries that show only a call come without a potency. Unmarked numbers belong to inactive results. Activity calls are given as the source filed them. Unless noted, calls come from the whole dose curve; as a rule, active = well fitted curve in the direction sought with a large enough effect; inconclusive = small, poorly fitted or top-dose-only effect, or another doubt; inactive = no such curve, though single readings can be large; an effect the other way counts as inactive or inconclusive.

Experiments:
[1] = Primary qHTS for inhibitors of La Crosse Virus (LACV) - induced cell death in SH-SY5Y cells (AID 1508616);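 note: top concentration of the series differs between compounds; higher means more rescue of cells from virus-induced death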
Summary of the method: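 Readout was luminescence from ATPLite 1step added after a 6-day LACV infection (0.01 MOI) of SH-SY5Y cells that had received pin-transferred compound 24 hr after seeding.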

[2] = biological target: Calcium and integrin-binding protein 1 (Homo sapiens) (UniProt Q99828); assay: Primary qHTS for Identification of Calcium Integrin Binding Protein 1 (CIB1) Competitor (AID 1508620);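 note: GST tagged CIB1 binding a fluorescein labelled alphaIIb integrin peptide tracer; top concentration of the series differs between compounds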
Chain of Calcium and integrin-binding protein 1 (Homo sapiens) (Q99828 whole entry, looked up): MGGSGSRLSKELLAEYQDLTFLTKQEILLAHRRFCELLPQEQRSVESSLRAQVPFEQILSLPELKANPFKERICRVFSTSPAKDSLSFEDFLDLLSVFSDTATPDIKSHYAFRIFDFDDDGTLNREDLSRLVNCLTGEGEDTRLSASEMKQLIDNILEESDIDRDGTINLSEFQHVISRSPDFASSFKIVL
Summary of the method: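 Fluorescence polarization competition: CIB1-GST (1 uM final) preincubated with compound 15 min at room temperature, then FITC-labeled alphaIIb peptide (100 nM final) added for another 15 min. Polarization read at Ex 480/Em 540.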

[3] = Primary qHTS for small molecule stabilizers of the endoplasmic reticulum resident proteome: Secreted ER Calcium Modulated Protein (SERCaMP) assay (AID 1508630)
Summary of the method: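 GLuc-SERCaMP-expressing SH-SY5Y cells, pretreated 16 h with compound, are challenged with thapsigargin to empty ER calcium stores; after 4 h, coelenterazine is added directly to the medium and luminescence is imaged.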

[4] = A High-Content qHTS Against Drug Library for the Identification of Small Molecules that Inhibit DYT1 Early Onset Primary Dystonia-Associated Cell Pathology (AID 1645839; calls by dose curve; note: potency is the fitted concentration of half-maximal effect; for % pathology change, negative = correction: series mostly up to about 46 µM)
Summary of the method: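 Readout: %pathology, the punctate EGFP-TorsinA distribution from imaging, as the primary channel and cell count as the toxicity counterscreen. HEK293 Flp-In cells expressing delE TorsinA were induced with tetracycline and treated with compound for 48 h.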

[5] = biological target: Cytochrome P450 2D6 (Homo sapiens) (UniProt P10635); assay: Cytochrome P450 family 2 subfamily D member 6 (CYP2D6) small molecule antagonists: luciferase biochemical (cell-free) qHTS assay (AID 1645840; active = well fitted curve in the direction sought with a large enough effect in the repeat runs; an effect the other way counts as inactive or inconclusive; note: series mostly up to about 57 µM; nearly all actives have a fitted effect of over 55% in size)
Chain of Cytochrome P450 2D6 (Homo sapiens) (P10635 whole entry, looked up): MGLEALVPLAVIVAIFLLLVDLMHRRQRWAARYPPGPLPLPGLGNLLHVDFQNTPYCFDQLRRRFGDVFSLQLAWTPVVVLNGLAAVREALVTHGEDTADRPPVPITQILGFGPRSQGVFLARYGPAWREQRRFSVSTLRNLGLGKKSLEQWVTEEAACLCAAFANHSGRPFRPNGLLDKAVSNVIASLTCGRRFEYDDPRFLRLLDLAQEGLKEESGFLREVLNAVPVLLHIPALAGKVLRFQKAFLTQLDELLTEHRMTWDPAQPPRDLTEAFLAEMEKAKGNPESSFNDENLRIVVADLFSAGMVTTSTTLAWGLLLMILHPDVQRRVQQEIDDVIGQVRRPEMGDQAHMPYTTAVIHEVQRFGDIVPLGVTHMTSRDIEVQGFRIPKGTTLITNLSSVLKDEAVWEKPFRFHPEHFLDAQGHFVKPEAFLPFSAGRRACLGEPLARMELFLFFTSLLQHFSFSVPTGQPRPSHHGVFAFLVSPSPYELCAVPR
Summary of the method: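 P450-Glo luminescent screen: recombinant CYP2D6 enzyme–proluciferin substrate mix preincubated with compound 10 min at room temperature, then NADPH regeneration added for 1 h at room temperature. Detection reagent added for 20 min; luciferin light read as relative luminescence units.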

[6] = biological target: Cytochrome P450 2C9 (Homo sapiens) (UniProt P11712); assay: Cytochrome P450 family 2 subfamily C member 9 (CYP2C9) small molecule antagonists: luciferase biochemical (cell-free) qHTS assay (AID 1645842; active = well fitted curve in the direction sought with a large enough effect in the repeat runs; an effect the other way counts as inactive or inconclusive; note: nearly all actives have a fitted effect of over 55% in size; note: potency is the fitted concentration of half-maximal effect; for activity change, negative = inhibition: series mostly up to about 57 µM)
Chain of Cytochrome P450 2C9 (Homo sapiens) (P11712 whole entry, looked up): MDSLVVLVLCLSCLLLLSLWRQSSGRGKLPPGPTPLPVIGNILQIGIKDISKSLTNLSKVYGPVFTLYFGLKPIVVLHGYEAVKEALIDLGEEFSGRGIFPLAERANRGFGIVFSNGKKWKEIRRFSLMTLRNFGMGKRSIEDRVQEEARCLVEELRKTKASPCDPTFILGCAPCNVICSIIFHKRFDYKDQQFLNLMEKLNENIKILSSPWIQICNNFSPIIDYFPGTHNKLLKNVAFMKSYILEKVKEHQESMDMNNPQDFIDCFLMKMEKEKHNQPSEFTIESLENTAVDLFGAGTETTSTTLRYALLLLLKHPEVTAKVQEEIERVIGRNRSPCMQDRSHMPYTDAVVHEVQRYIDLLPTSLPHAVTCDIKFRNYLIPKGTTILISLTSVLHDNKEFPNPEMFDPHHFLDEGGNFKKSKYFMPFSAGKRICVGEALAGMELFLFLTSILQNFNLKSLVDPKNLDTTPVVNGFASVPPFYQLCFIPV
Summary of the method: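 Luminescence, after 20 min with luciferin detection reagent, reflected CYP2C9 turnover during a 1 h NADPH-driven reaction at 37C. Enzyme-substrate mix contained 0.4% bovine serum albumin and was preincubated with compound 10 min at room temperature.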

[7] = Primary qHTS for inhibitors of nuclear receptor binding SET domain protein 2 (NSD2) in an isogenic RCH-ACV NSD2 p.E1099K mutant (9B) (AID 1645876); note: nearly all actives have a fitted effect of over 70% in size; note: potency is the fitted concentration of half-maximal effect
[8] = Primary qHTS for inhibitors of nuclear receptor binding SET domain protein 2 (NSD2) in an RCH-ACV wild type WT cells (2C) (AID 1645877); note: nearly all actives have a fitted effect of over 70% in size; note: potency is the fitted concentration of half-maximal effect

SMILES	outcome [1]	Potency [2]	Potency [3]	Potency [4]	Potency [5]	Potency [6]	Potency [7]	Potency [8]	activity change [1]	activity change, negative = inhibition [3]	% pathology change, negative = correction [4]	activity change, negative = inhibition [5]	activity change, negative = inhibition [6]	activity change, negative = viability loss [7]	activity change, negative = cell killing [8]
CC(C)NC(=O)c1ccc(C=O)cc1	inactive	inactive	inactive	inactive	inactive	inactive	inactive	inactive	–	–	–	–	–	–	–
O=C(CO)[C@@H](O)[C@H](O)[C@@H](O)CO	inactive	inactive	inactive	inactive	inactive	inactive	inactive	inactive	–	–	–	–	–	–	–
CN(CC1(C)CCCO1)S(=O)(=O)c1ccc(Cl)c(S(N)(=O)=O)c1 (centres undefined)	inactive	inactive	inactive	inactive	inactive	inactive	inactive	inactive	–	–	–	–	–	–	–
CCCc1ncc(C(=O)O)s1	inactive	inactive	inactive	inactive	inactive	inactive	inactive	inactive	–	–	–	–	–	–	–
CC(=O)Oc1ccc(C2(c3ccc(OC(C)=O)cc3)Oc3ccccc3NC2=O)cc1	inactive	inactive	inactive	12.6 µM (active)	inactive	1.74 µM (active)	8.17 µM (active)	10.3 µM (active)	–	–	–	–	–	–	–
Cc1cccc(C)c1NC(=O)c1cc(S(N)(=O)=O)c(Cl)cc1O	inactive	inactive	inactive	inactive	inactive	inactive	inactive	inactive	–	–	–	–	–	–	–
CCCCCCCCCCCCCCCCCCN(C)C	inactive	inactive	inactive	inactive	inactive	inactive	inactive	inactive	–	–	–	–	–	–	–
CC1CN(c2cc3c(cc2F)c(=O)c(C(=O)O)cn3-c2ccc(F)cc2F)CCN1 (centres undefined)	–	inactive	–	–	–	–	–	–	-2.85% [at 0.431 µM]	-17% [at 3.88 µM]	-2.29% [at 4.63 µM]	-0.861% [at 4.83 µM]	17.6% [at 4.83 µM]	4.46% [at 4.96 µM]	-0.258% [at 4.96 µM]
CC(C)(C)c1ccc(C(=O)CCCCl)cc1	inactive	inactive	inactive	inactive	inactive	inactive	inactive	inactive	–	–	–	–	–	–	–
Cc1nc([N+](=O)[O-])cn1-c1ccc([N+](=O)[O-])cc1	inactive	inactive	inactive	inactive	inactive	inactive	inactive	inactive	–	–	–	–	–	–	–
CC(C)(Oc1ccc(Cl)cc1)C(=O)OCCCOC(=O)C(C)(C)Oc1ccc(Cl)cc1	inactive	inactive	inactive	inactive	inactive	7.76 µM (active)	inactive	inactive	–	–	–	–	–	–	–
COc1cc(C(=O)OC(COCCC(C)C)CN2CCOCC2)cc(OC)c1OC (centres undefined)	inactive	inactive	inactive	inactive	inactive	2.19 µM (active)	inactive	inactive	–	–	–	–	–	–	–
CCCCC(O)/C=C(C)/C=C/C=C/C(=O)N1CCCC1=O (centres undefined)	inactive	inactive	inactive	inactive	inactive	inactive	inactive	inactive	–	–	–	–	–	–	–
COCCc1ccc(OCC2CO2)cc1 (centres undefined)	inactive	inactive	inactive	inactive	inactive	inactive	inactive	inactive	–	–	–	–	–	–	–
O=C(Oc1ccccc1)c1ccccc1O	inactive	inactive	inactive	inactive	inactive	inactive	inactive	inactive	–	–	–	–	–	–	–
O=C(O)[C@H](O)[C@@H](O)[C@H](O[C@@H]1O[C@H](CO)[C@H](O)[C@H](O)[C@H]1O)[C@H](O)CO	inactive	inactive	inactive	inactive	inactive	inactive	inactive	inactive	–	–	–	–	–	–	–
NS(=O)(=O)c1ccc(N2CCCCS2(=O)=O)cc1	inactive	inactive	inactive	inactive	inactive	inactive	inactive	inactive	–	–	–	–	–	–	–
CCCc1c2oc(C(=O)O)cc(=O)c2cc2c(=O)cc(C(=O)O)n(CC)c12	inactive	inactive	inactive	inactive	inactive	inactive	inactive	inactive	–	–	–	–	–	–	–
CCCCN(CCN(CCCC)C(=O)N1CCOCC1)C(=O)N1CCOCC1	inactive	inactive	inactive	inactive	inactive	inactive	inactive	inactive	–	–	–	–	–	–	–
CC(=O)c1cc2ccccc2s1	inactive	inactive	inactive	inactive	inactive	inactive	inactive	inactive	–	–	–	–	–	–	–
CN=C(N)NC(=O)Nc1c(C)cccc1C	inactive	inactive	inactive	inactive	inactive	inactive	inactive	inactive	–	–	–	–	–	–	–
COc1cc(C(=O)NC2CCCNC2)cc(OC)c1OC (centres undefined)	inactive	inactive	inactive	inactive	inactive	inactive	inactive	inactive	–	–	–	–	–	–	–
O=C(OCC1(COC(=O)c2cccnc2)CCCC(COC(=O)c2cccnc2)(COC(=O)c2cccnc2)C1O)c1cccnc1	inactive	inactive	inactive	inactive	inactive	2.45 µM (active)	inactive	inactive	–	–	–	–	–	–	–
